From PubChem BioAssay (NCATS)
Records with an inconclusive call do not appear. Active and inactive are the calls of the source. Unless noted, calls follow the shape of the full dose curve.

What was measured:
[1] = target: Alpha-galactosidase (Coffea arabica) (UniProt Q42656); test: Counterscreen for Glucocerebrosidase Inhibitors: qHTS Assay for Coffee Bean alpha-Galactosidase at pH 4.5 (AID 957; active = well fitted curve in the direction sought with a large enough effect; an effect the other way counts as inactive or inconclusive; also: series mostly up to about 77 µM)
Alpha-galactosidase (Coffea arabica), sequence (Q42656 whole entry, looked up): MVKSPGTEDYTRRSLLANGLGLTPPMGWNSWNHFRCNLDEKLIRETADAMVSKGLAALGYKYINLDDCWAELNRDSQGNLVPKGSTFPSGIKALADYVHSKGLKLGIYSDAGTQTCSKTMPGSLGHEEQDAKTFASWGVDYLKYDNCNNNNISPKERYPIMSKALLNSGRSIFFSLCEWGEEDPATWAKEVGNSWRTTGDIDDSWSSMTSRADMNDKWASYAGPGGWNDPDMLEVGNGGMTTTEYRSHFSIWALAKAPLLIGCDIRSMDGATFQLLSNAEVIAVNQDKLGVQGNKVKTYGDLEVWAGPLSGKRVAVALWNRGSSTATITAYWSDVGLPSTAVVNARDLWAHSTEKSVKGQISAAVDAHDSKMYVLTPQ
In short: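 AC50 values derive from Hill-equation modeling of concentration-response data, normalized to no-enzyme and full-activity controls. The pH 4.5 citrate assay used 2 nM coffee bean enzyme and 80 uM fluorogenic substrate for 20 min.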

[2] = target: Alpha-galactosidase (Coffea arabica) (UniProt Q42656); test: Counterscreen for Glucocerebrosidase Inhibitors: qHTS Assay for Coffee Bean alpha-Galactosidase at pH 5.9 (AID 998; active = well fitted curve in the direction sought with a large enough effect; an effect the other way counts as inactive or inconclusive)
In short: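 Green coffee bean enzyme (2 nM) with 4-methylumbelliferyl alpha-D-galactopyranoside (80 uM) in 50 mM citric acid, 0.005% Tween-20, pH 5.9, 20 min at room temperature; compounds 0.7 nM–77 uM. Stopped at pH 10, fluorescence Ex365/Em440; Hill-fit AC50.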

[3] = Validation screen for inhibitors of Lassa infection (AID 463096)
[4] = Inducers of the Endoplasmic Reticulum Stress Response (ERSR) in human glioma: Validation (AID 504836; active = well fitted curve in the direction sought with a large enough effect; an effect the other way counts as inactive or inconclusive)
In short: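 Stably transfected U87-MG glioma cells carrying a GRP78-based luciferase sensor; 16 h compound incubation. Luminescence end-point read 10 min after Bright-Glo addition at room temperature.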

[5] = qHTS for Inhibitors of the Functional Ribonucleoprotein Complex (vRNP) of Lassa (LASV) Arenavirus: LASV Primary Screen - GLuc reporter signal (AID 1347082; calls by dose curve; tested in HEK293 reporter line; also: series mostly up to about 57 µM; nearly all actives have a fitted effect of over 60% in size)
[6] = qHTS for Inhibitors of the Functional Ribonucleoprotein Complex (vRNP) of Lassa (LASV) Arenavirus: Viability assay - alamar blue signal for LASV Primary Screen (AID 1347083; calls by dose curve; tested in HEK293 reporter line; also: series mostly up to about 57 µM; nearly all actives have a fitted effect of over 80% in size)
[7] = qHTS for Inhibitors of the Functional Ribonucleoprotein Complex (vRNP) of Lymphocytic Choriomeningitis Arenaviruses (LCMV): Viability assay - alamar blue signal for LCMV Primary Screen (AID 1347085; calls by dose curve; tested in HEK293 reporter line; also: series mostly up to about 57 µM; nearly all actives have a fitted effect of over 80% in size)
[8] = target: Nucleoprotein (Lymphocytic choriomeningitis virus (strain Armstrong)) (UniProt P09992); test: qHTS for Inhibitors of the Functional Ribonucleoprotein Complex (vRNP) of Lymphocytic Choriomeningitis Arenaviruses (LCMV): LCMV Primary Screen - GLuc reporter signal (AID 1347086); also: series mostly up to about 57 µM; nearly all actives have a fitted effect of over 70% in size
Nucleoprotein (Lymphocytic choriomeningitis virus (strain Armstrong)), sequence (P09992 whole entry, looked up): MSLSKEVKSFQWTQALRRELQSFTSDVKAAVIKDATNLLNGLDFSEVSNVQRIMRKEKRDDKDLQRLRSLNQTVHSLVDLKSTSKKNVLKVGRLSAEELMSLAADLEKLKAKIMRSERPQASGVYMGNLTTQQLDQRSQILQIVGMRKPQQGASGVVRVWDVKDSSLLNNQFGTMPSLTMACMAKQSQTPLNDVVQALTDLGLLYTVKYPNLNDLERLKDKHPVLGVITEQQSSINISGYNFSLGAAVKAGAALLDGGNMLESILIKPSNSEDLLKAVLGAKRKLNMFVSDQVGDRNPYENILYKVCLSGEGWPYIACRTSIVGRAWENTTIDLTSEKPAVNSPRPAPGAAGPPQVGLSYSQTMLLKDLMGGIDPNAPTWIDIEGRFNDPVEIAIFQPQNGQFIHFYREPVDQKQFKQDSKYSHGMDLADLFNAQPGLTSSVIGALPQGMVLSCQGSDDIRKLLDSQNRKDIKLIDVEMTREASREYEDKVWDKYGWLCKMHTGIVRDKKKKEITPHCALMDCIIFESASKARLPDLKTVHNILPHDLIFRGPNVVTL

[9] = qHTS for inhibitors of Rabies Virus screened against the NCATS CANVASS Library (AID 1347402); also: series mostly up to about 46 µM

Measured: Potency

CC(=O)NCCc1c[nH]c2ccc(O)cc12
inactive: all assays above
